Bioassay records deposited in PubChem BioAssay by National Center for Advancing Translational Sciences (NCATS).
hERG WT inh: qHTS for Inhibitors of KCHN2 3.1: Wildtype qHTS. Voltage-gated inwardly rectifying potassium channel KCNH2 (Homo sapiens), Q12809. U2OS, BacMam KCNH2, thallium flux FluxOr; active compounds read low. activity change, % at 1.84 µM. 0.37% of 340,000 active;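 active = maximum activity change below -70%; inconclusive = maximum activity change between -70% and -50%; inactive = maximum activity change above -50%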
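U2OS cells were transduced with wild-type KCNH2 virus (2.03 x 10^8 / mL) for 4 h at room temperature, then cultured overnight at 37 C. Thallium flux was read with FluxOr dye. Rate constants were normalized to DMSO controls.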
Six1-Eya2 inh: qHTS Assay for Inhibitors of the Six1/Eya2 Interaction; Homeobox protein SIX1 (Homo sapiens) + Protein phosphatase EYA2 (Homo sapiens), …; AlphaScreen GST-Six1/His-Eya2 binding, biochemical; active compounds read low; activity change, % (no concentration beside the values); 0.56% of 360,000 active
Target sequence (O00167 whole entry, looked up): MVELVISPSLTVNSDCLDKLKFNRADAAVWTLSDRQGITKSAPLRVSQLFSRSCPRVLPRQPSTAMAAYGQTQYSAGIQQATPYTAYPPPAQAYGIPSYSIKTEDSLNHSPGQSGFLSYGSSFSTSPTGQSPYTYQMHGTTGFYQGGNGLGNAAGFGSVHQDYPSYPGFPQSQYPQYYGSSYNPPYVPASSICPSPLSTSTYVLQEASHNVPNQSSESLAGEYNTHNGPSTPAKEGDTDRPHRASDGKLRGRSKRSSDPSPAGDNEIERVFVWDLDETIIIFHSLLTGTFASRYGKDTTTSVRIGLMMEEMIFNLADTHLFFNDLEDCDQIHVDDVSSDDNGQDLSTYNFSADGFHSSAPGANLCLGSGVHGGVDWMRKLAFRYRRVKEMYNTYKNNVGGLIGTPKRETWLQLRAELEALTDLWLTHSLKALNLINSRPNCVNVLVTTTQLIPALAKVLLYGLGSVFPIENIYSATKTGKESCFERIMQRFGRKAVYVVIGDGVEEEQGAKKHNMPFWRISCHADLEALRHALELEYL
Target sequence (Q15475 whole entry, looked up): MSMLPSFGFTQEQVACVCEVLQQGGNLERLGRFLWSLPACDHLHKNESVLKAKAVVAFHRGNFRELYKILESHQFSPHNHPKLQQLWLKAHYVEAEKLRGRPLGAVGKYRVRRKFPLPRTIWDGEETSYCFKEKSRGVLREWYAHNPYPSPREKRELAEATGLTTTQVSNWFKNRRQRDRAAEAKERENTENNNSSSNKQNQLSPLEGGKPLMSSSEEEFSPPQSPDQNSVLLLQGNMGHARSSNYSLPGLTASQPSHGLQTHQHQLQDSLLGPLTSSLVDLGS
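Homogeneous AlphaScreen proximity assay pairing GST-Six1 with His-tagged Eya2 (added as 5X mix: 250 nM and 500 nM) in 50 mM Tris pH 8.0, 300 mM NaCl, 1 mM TCEP. Glutathione donor and nickel acceptor beads; 1 h, 37 °C, dark.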
KCNH2 3.1 inh: qHTS for Inhibitors of KCHN2 3.1: Mutant qHTS; 0.95% of 340,000 active; U2OS KCNH2 3.1, thallium flux FluxOr; active compounds read low; activity change, % (tested at about 1.8 µM);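 active = maximum activity change below -70%; inconclusive = maximum activity change from -70% to -50%; inactive = maximum activity change above -50%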;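 note: thallium influx rate constant from kinetic fluorescence after stimulation buffer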
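Normalized rate constant (relative to positive and negative DMSO controls) derived from a 2 min kinetic fluorescence read after stimulation; U2OS cells expressing the 3.1 isoform via virus at 1.77 x 10^8 /mL.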
KDM4E inh: qHTS Assay for Inhibitors of Human Jumonji Domain Containing 2E (JMJD2E) | 1.6% of 230,000 active | JMJD2E catalytic domain, FDH-coupled NADH fluorescence (FDH is formaldehyde dehydrogenase) | AID 2147, 2009 | Potency, µM (series often up to 57.1 µM), for the others: at the top dose activity change, negative = inhibition, most hits filed as inhibitors | Lysine-specific demethylase 4E (Homo sapiens), B2RXH2; active = well fitted inhibition curve with a large enough effect, not every such curve was filed as active; inconclusive = small, poorly fitted or top-dose-only effect, or another doubt; inactive = no such curve, though single readings can be large or run the other way;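 note: potency is the fitted concentration of half-maximal effect; 0% = wells with enzyme and -100% = buffer wells without enzyme; nearly all actives have a fitted effect of over 50% in size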
CtBP-E1A blk: qHTS Assay for Inhibitors of the CtBP/E1A Interaction; CtBP / adenovirus E1A interaction (AlphaScreen); AlphaScreen GST-E1A/His-CtBP binding, 1536-well; active compounds read low; activity change, % (no concentration beside the values); 0.49% of 340,000 active
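AlphaScreen with 125 nM GST-E1A and 125 nM His-CtBP (5X stocks) in Tris pH 8.0, 300 mM NaCl, BSA, Tween 20, TCEP. Compounds preincubated 2 h at 37 deg C, then glutathione donor/nickel acceptor beads added for 1 h at 37 deg C in dark.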
* = called active by the depositor. Rows were chosen to be rich in hits. Some 2% of all compounds tested hit in one or more screens of this group. Cut-off read from the data, not from the text of the source, unless noted: active = activity change below about -65%; inconclusive = mostly about -30% to -63%; inactive = weaker than that. Unless noted, % is set by controls: 0 for no effect and ±100 for the full control effect.

For Cc1ccc(OP(=O)(NCc2ccccc2)Oc2ccc(C)cc2)cc1 the results were hERG WT inh -12.4, Six1-Eya2 inh 6.8, KCNH2 3.1 inh -87.3*, KDM4E inh 0.6% and CtBP-E1A blk 13.0.
For COc1ccc(-n2c(O)c(C=Nc3c(C)n(C)n(-c4ccccc4)c3=O)c(=O)[nH]c2=O)cc1 the results were hERG WT inh 1.0, Six1-Eya2 inh 1.8, KCNH2 3.1 inh 11.4, KDM4E inh 9.2% and CtBP-E1A blk -4.0.
Screening COC(=O)c1c(C)n(Cc2ccc3c(c2)OCO3)c2ccc(O)cc12 returned hERG WT inh 4.2, Six1-Eya2 inh -15.4, KCNH2 3.1 inh 6.5, KDM4E inh -3.9% and CtBP-E1A blk -6.9.
`Ic1ccccc1CN[C@@H]1C2CCN(CC2)[C@@H]1C(c1ccccc1)c1ccccc1` gave hERG WT inh 5.0, Six1-Eya2 inh -7.7, KCNH2 3.1 inh -74.9* and CtBP-E1A blk -5.7.
Screening COC(=O)C1=C(c2ccc(Cl)c(C(F)(F)F)c2)C[C@@H]2CC[C@H]1N2C(=O)N1CCCC1 returned hERG WT inh 5.2, Six1-Eya2 inh -7.6, KCNH2 3.1 inh 12.4 and CtBP-E1A blk 5.4.
CC(=O)OC1CC(OC2C(O)CC(OC3C(O)CC(OC4CCC5(C)C(CCC6C5CCC5(C)C(C7=CC(=O)OC7)C(O)CC65O)C4)OC3C)OC2C)OC(C)C1OC1OC(CO)C(O)C(O)C1O (stereo unspecified) was read as hERG WT inh 2.7, Six1-Eya2 inh 0.0, KCNH2 3.1 inh -19.1 and CtBP-E1A blk 4.1.
For O=C1NC(=O)C(=Cc2coc3ccccc3c2=O)C(=O)N1 the results were Six1-Eya2 inh 1.2, KCNH2 3.1 inh -22.1 and KDM4E inh 20µM*.
Screening CCN1C(=O)C(=Cc2cc(C)n(C3CC3)c2C)C(=O)N(CC)C1=S returned hERG WT inh -9.4, Six1-Eya2 inh -0.9, KCNH2 3.1 inh 0.4, KDM4E inh -2.4% and CtBP-E1A blk 4.7.
Screening CC(=O)Nc1ccc(N(C(=O)Cn2nnc3ccccc32)C(C(=O)NC2CCCC2)c2ccc(O)c(O)c2)cc1 (stereo unspecified) returned hERG WT inh -4.5, Six1-Eya2 inh 12.0, KCNH2 3.1 inh -5.1, KDM4E inh 7.94µM* and CtBP-E1A blk 3.0.
`CCc1ccc2c(CN3CC=C(c4ccccc4)CC3)cc(=O)oc2c1` gave hERG WT inh -1.5, Six1-Eya2 inh 1.7, KCNH2 3.1 inh 1.3, KDM4E inh 14.1µM* and CtBP-E1A blk 4.6.
For O=c1c(O)c(-c2ccc(O)c(O)c2)oc2cc(O)cc(O)c12 the results were hERG WT inh 6.9, Six1-Eya2 inh 10.7, KCNH2 3.1 inh -4.4, KDM4E inh 14.1µM* and CtBP-E1A blk 1.1.
For CC[C@@]1(O)CC(O)c2c(cc3c(c2O)C(=O)c2c(O)ccc(O)c2C3=O)C1C(=O)OC (stereo partly specified) the results were KDM4E inh 12.6µM*.
Screening CCC(=O)N1N=C(c2c(O)n(CCc3ccccc3)c(=O)[nH]c2=O)CC1c1ccc(OC)c(OC)c1 (stereo unspecified) returned hERG WT inh -7.8, Six1-Eya2 inh -19.2, KCNH2 3.1 inh -14.6, KDM4E inh 20µM* and CtBP-E1A blk -8.9.
Cc1c(N=Cc2c(O)n(Cc3ccccc3)c(=O)[nH]c2=O)c(=O)n(-c2ccccc2)n1C was read as hERG WT inh -3.0, Six1-Eya2 inh -12.2, KCNH2 3.1 inh -4.6, KDM4E inh 2.7% and CtBP-E1A blk -7.9.
Screening O=C(c1n[nH]c(=O)c2ccccc12)N1CCC2(CC1)OCCO2 returned hERG WT inh 5.4, Six1-Eya2 inh 12.1, KCNH2 3.1 inh -13.5, KDM4E inh 6.8% and CtBP-E1A blk 20.1.
CN1CCN(CC(=O)Nc2ccc([N+](=O)[O-])cc2C(=O)c2ccccc2)CC1 was read as hERG WT inh -102.8*, Six1-Eya2 inh -1.0, KCNH2 3.1 inh -110.3*, KDM4E inh -7.2% and CtBP-E1A blk 3.4.
Screening O=C1NCN(c2ccccc2)C12CCN(C(c1cccs1)c1nnnn1-c1ccc3c(c1)OCCO3)CC2 (stereo unspecified) returned Six1-Eya2 inh -19.2 and CtBP-E1A blk -14.7.
`CCn1c(O)c(/C=N/NC(=O)c2ccncc2)c(=O)[nH]c1=S` gave hERG WT inh -21.8, Six1-Eya2 inh -17.3, KCNH2 3.1 inh -12.2 and KDM4E inh -2.0%.
